The nature of experiment [1]: qHTS for Inhibitors of the Functional Ribonucleoprotein Complex (vRNP) of Lassa (LASV) Arenavirus: LASV Primary Screen - GLuc reporter signal (AID 1347082; calls by dose curve; tested in HEK293 reporter line; also: series mostly up to about 57 µM; nearly all actives have a fitted effect of over 60% in size).
Experiment [2] in a line: qHTS for Inhibitors of the Functional Ribonucleoprotein Complex (vRNP) of Lassa (LASV) Arenavirus: Viability assay - alamar blue signal for LASV Primary Screen (AID 1347083; calls by dose curve; tested in HEK293 reporter line; also: series mostly up to about 57 µM; nearly all actives have a fitted effect of over 80% in size).
Experiment [3] in a line: qHTS for Inhibitors of the Functional Ribonucleoprotein Complex (vRNP) of Lymphocytic Choriomeningitis Arenaviruses (LCMV): Viability assay - alamar blue signal for LCMV Primary Screen (AID 1347085; calls by dose curve; tested in HEK293 reporter line; also: series mostly up to about 57 µM; nearly all actives have a fitted effect of over 80% in size).
Experiment [4] deals with Nucleoprotein (Lymphocytic choriomeningitis virus (strain Armstrong)) (UniProt P09992). Kind of experiment: qHTS for Inhibitors of the Functional Ribonucleoprotein Complex (vRNP) of Lymphocytic Choriomeningitis Arenaviruses (LCMV): LCMV Primary Screen - GLuc reporter signal (AID 1347086; calls by dose curve; also: series mostly up to about 57 µM; nearly all actives have a fitted effect of over 70% in size).
Sequence of Nucleoprotein (Lymphocytic choriomeningitis virus (strain Armstrong)) (P09992 whole entry, looked up): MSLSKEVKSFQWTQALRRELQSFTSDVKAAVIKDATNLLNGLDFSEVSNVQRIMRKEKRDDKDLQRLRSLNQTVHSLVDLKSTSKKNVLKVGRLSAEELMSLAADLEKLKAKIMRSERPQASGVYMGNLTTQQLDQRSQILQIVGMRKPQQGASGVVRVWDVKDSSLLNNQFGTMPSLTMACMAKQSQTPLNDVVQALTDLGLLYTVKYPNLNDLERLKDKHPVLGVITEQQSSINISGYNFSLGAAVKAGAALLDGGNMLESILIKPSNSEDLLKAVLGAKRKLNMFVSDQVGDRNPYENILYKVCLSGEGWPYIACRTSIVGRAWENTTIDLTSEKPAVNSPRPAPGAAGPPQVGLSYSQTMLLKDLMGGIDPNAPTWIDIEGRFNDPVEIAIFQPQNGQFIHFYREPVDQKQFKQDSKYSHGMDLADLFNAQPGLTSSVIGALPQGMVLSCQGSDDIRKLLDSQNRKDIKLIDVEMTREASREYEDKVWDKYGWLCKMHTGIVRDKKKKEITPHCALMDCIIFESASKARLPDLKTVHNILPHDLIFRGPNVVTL
Experiment [5] can be described thus: qHTS of pediatric cancer cell lines to identify multiple opportunities for drug repurposing: Primary screen for TC32 cells (AID 1347089). Also: nearly all actives have a fitted effect of over 60% in size. Put shortly: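 Luminescent ATP read-out (CellTiter-Glo) of metabolically active TC32 cells after 48 h exposure. Concentration-response curves came from 11-point (MIPE, 0.78 nM–46 µM) or 8-point (NPC, 0.59 nM–46 µM) primary titrations; follow-up used 11 points.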

A short description of experiment [6]: qHTS of pediatric cancer cell lines to identify multiple opportunities for drug repurposing: Primary screen for DAOY cells (AID 1347090). Also: nearly all actives have a fitted effect of over 55% in size. Also: potency is read from the fitted curve at half-maximal effect. Put shortly: (§1)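 Eight- or eleven-point concentration series, 48 h treatment at 37 degrees C in growth media; readout CellTiter-Glo luminescence. Potency and efficacy were taken from the concentration-response curves.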
Experiment [7] is described as follows: qHTS of pediatric cancer cell lines to identify multiple opportunities for drug repurposing: Primary screen for SJ-GBM2 cells (AID 1347091). The gist of the method: as §1
Experiment [8] in a line: qHTS of pediatric cancer cell lines to identify multiple opportunities for drug repurposing: Primary screen for A673 cells (AID 1347092). Also: nearly all actives have a fitted effect of over 45% in size. The gist of the method:
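Cell viability of A673 measured by CellTiter-Glo ATP luminescence after 48 hours compound exposure. Dilution series spanned 0.78 nM to 46 µM (MIPE, 11-point) or 0.59 nM to 46 µM (NPC, 8-point); bortezomib 2.3 uM positive control.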

Results filed as inconclusive are left out. Active and inactive are the calls of the source. Unless noted, calls follow the shape of the dose curve; as a rule, active = well fitted curve in the direction sought with a large enough effect; inconclusive = small, poorly fitted or top-dose-only effect, or another doubt; inactive = no such curve, though single readings can be large; an effect the other way counts as inactive or inconclusive.

On to `O=C(O)c1ccc(S(=O)(=O)N(Cl)Cl)cc1`, for which the Potency result in experiment [1], in experiment [2], in experiment [3] and in experiment [4] was “inactive” throughout.

In the case of `CC1CCc2c(N3CCC(O)CC3)c(F)cc3c(=O)c(C(=O)O)cn1c23` (stereo not drawn), the Potency result in experiment [1], in experiment [2], in experiment [3] and in experiment [4] was “inactive” in each case.

As for `Cc1ccccc1N1CCN(CCc2nnc3n2CCCC3)CC1`, the Potency result in experiment [1], in experiment [2], in experiment [3] and in experiment [4] was “inactive” throughout.

With `CC(C)NCC(O)c1ccc(NS(C)(=O)=O)cc1` (stereo not drawn), the Potency entry in experiment [1], in experiment [2], in experiment [3] and in experiment [4] was “inactive” in each case.

Regarding `CCOC(=O)O[C@]1(C(=O)OCCl)CC[C@H]2[C@@H]3CCC4=CC(=O)C=C[C@]4(C)[C@H]3[C@@H](O)C[C@@]21C`, the Potency entry in experiment [1], in experiment [2], in experiment [3] and in experiment [4] was “inactive” throughout.

Regarding `Cc1cc2cc3c(C)cc(=O)oc3c(C)c2o1`, the Potency result in experiment [1], in experiment [2], in experiment [3] and in experiment [4] was “inactive” throughout.

`CCCC(=O)O[C@]1(C(=O)COC(=O)CC)CC[C@H]2[C@@H]3CCC4=CC(=O)CC[C@]4(C)[C@H]3[C@@H](O)C[C@@]21C`: the Potency entry in experiment [1], in experiment [2], in experiment [3] and in experiment [4] was “inactive” each time.

For `CCCC(CCC)(C(=O)OCC)C(=O)OCC`, the Potency entry in experiment [1], in experiment [2], in experiment [3] and in experiment [4] was “inactive” in each case.

`CCOc1ccccc1OCC1CNCCO1` (stereo not drawn): the Potency entry in experiment [1], in experiment [2], in experiment [3] and in experiment [4] was “inactive” in each case.

Turning to `O=C1NCC2(CCN(CCc3ccccc3)CC2)O1`, the Potency entry in experiment [1], in experiment [2], in experiment [3] and in experiment [4] was “inactive” in each case.

Regarding `O=C1c2c(O)cccc2Cc2cccc(O)c21`, the Potency entry in experiment [1], in experiment [2], in experiment [3] and in experiment [4] was “inactive” each time.

`C[C@](N)(Cc1ccc(O)cc1)C(=O)O`: the Potency entry in experiment [1], in experiment [2], in experiment [3] and in experiment [4] was “inactive” throughout.

Regarding `C[C@@H]1O[C@@H](OC[C@H]2O[C@@H](Oc3c(-c4ccc(O)c(O)c4)oc4cc(O)cc(O)c4c3=O)[C@H](O)[C@@H](O)[C@@H]2O)[C@H](O)[C@H](O)[C@H]1O`, the Potency entry in experiment [1], in experiment [2], in experiment [3] and in experiment [4] was “inactive” in each case.

For the compound `CC(C)(C)NCC(O)COc1cccc2c1C[C@H](O)[C@H](O)C2` (stereo partly drawn), the Potency result in experiment [1], in experiment [2], in experiment [3] and in experiment [4] was “inactive” throughout.

Take `CC(=O)NO`: the Potency entry in experiment [1], in experiment [2], in experiment [3] and in experiment [4] was “inactive” each time.

Take `CC1c2ccccc2CN1NC(=O)c1ccc(Cl)c(S(N)(=O)=O)c1` (stereo not drawn): the Potency entry in experiment [1], in experiment [2], in experiment [3] and in experiment [4] was “inactive” in each case.

For `CC(N)CCCC(C)(C)O` (stereo not drawn), the Potency result in experiment [1], in experiment [2], in experiment [3] and in experiment [4] was “inactive” throughout.

Turning to `CC(=O)Oc1ccc(C)cc1`, the Potency entry in experiment [1], in experiment [2], in experiment [3] and in experiment [4] was “inactive” throughout.

For the compound `Cc1cc(O)c2c(O)c3c(O)cccc3cc2c1`, the Potency result in experiment [1], in experiment [2], in experiment [3] and in experiment [4] was “inactive” throughout.

Take `CCC1(c2ccccc2)C(=O)N(COC)C(=O)N(COC)C1=O`: the Potency entry in experiment [1], in experiment [2], in experiment [3], in experiment [4], in experiment [5] and in experiment [6] was “inactive” in each case. Besides, the Potency result in experiment [7] and in experiment [8] was “inactive” in each case.

`COc1cccc(C(=O)CCN[C@@H](C)[C@H](O)c2ccccc2)c1`: the Potency entry in experiment [1], in experiment [2], in experiment [3], in experiment [4], in experiment [5] and in experiment [7] was “inactive” throughout. Also, in experiment [6], the Potency was 26.6 µM (active).

For the compound `CCCOC(=O)c1ccccc1`, the Potency result in experiment [1], in experiment [2], in experiment [3] and in experiment [4] was “inactive” throughout.

As for `CC1(C)C(C=C(Cl)Cl)C1C(=O)OC(C#N)c1cccc(Oc2ccccc2)c1` (stereo not drawn), the Potency result in experiment [1], in experiment [2], in experiment [3], in experiment [4], in experiment [5] and in experiment [6] was “inactive” in each case. Also, the Potency result in experiment [7] and in experiment [8] was “inactive” throughout.

In the case of `CC(C(=O)c1ccccc1)N(C)C` (stereo not drawn), the Potency entry in experiment [1], in experiment [2], in experiment [3], in experiment [4], in experiment [5] and in experiment [6] was “inactive” in each case. The Potency result in experiment [7] and in experiment [8] was “inactive” in each case.

For the compound `CC(C)C(=O)Nc1cccc(C(F)(F)F)c1`, the Potency entry in experiment [1], in experiment [2], in experiment [3] and in experiment [4] was “inactive” in each case.

As for `CC(C)NNC(=O)c1ccncc1`, the Potency result in experiment [1], in experiment [2], in experiment [3] and in experiment [4] was “inactive” throughout.

Regarding `CN[C@@H]1[C@@H](O)[C@@H](O[C@@H]2[C@H](O)[C@H](O[C@H]3OC(CN)=CC[C@H]3N)[C@@H](N)C[C@H]2N)OCC1(C)O` (stereo partly drawn), the Potency result in experiment [1], in experiment [2], in experiment [3] and in experiment [4] was “inactive” each time.

For `Clc1ccccc1N1CCNCC1`, the Potency entry in experiment [1], in experiment [2], in experiment [3], in experiment [4], in experiment [5] and in experiment [6] was “inactive” each time. The Potency entry in experiment [7] and in experiment [8] was “inactive” each time.

As to `COC(=O)C(Cl)C(=O)OC`, the Potency result in experiment [1], in experiment [2], in experiment [3], in experiment [4], in experiment [5] and in experiment [6] was “inactive” each time. Moreover, the Potency entry in experiment [7] and in experiment [8] was “inactive” in each case.

Consider `Nc1ccccc1`, for which the Potency result in experiment [1], in experiment [2], in experiment [3], in experiment [4], in experiment [5] and in experiment [6] was “inactive” in each case. For the same compound, the Potency entry in experiment [7] and in experiment [8] was “inactive” throughout.

Consider `C#CC(O)(C=CCl)CC` (stereo not drawn), for which the Potency result in experiment [1], in experiment [2], in experiment [3], in experiment [4], in experiment [5] and in experiment [6] was “inactive” each time. Moreover, the Potency entry in experiment [7] and in experiment [8] was “inactive” in each case.

Consider `CCCCCCC(=O)CCCCCC/C=C/C[C@@H](O)[C@H](O)[C@@](N)(CO)C(=O)O`, for which the Potency entry in experiment [1], in experiment [2], in experiment [3], in experiment [4], in experiment [5] and in experiment [6] was “inactive” throughout. Moreover, the Potency result in experiment [7] and in experiment [8] was “inactive” each time.

As for `COC1CC(=C(c2cccs2)c2cccs2)C[N+](C)(C)C1` (stereo not drawn), the Potency entry in experiment [1], in experiment [2], in experiment [3], in experiment [4], in experiment [5] and in experiment [6] was “inactive” throughout. The Potency result in experiment [7] was “inactive”.

Consider `N[C@@H](CCC(=O)N[C@@H](CS)C(=O)NCC(=O)O)C(=O)O`, for which the Potency result in experiment [1], in experiment [2], in experiment [3] and in experiment [4] was “inactive” each time.

`O=[N+]([O-])O[C@H]1CO[C@H]2[C@@H]1OC[C@H]2O[N+](=O)[O-]`: the Potency result in experiment [1], in experiment [2], in experiment [3], in experiment [4], in experiment [5] and in experiment [6] was “inactive” in each case. In addition, the Potency result in experiment [7] and in experiment [8] was “inactive” each time.

For the compound `CCC(CC)(CNC(=O)CCCO)c1cccc(OC)c1`, the Potency entry in experiment [1], in experiment [2], in experiment [3], in experiment [4], in experiment [5] and in experiment [6] was “inactive” throughout. Also, the Potency entry in experiment [7] and in experiment [8] was “inactive” each time.

As to `C#C[C@]1(O)CC[C@H]2[C@@H]3CCC4=CC(=O)CC[C@]4(C)[C@H]3CC[C@@]21C`, the Potency entry in experiment [1], in experiment [2], in experiment [3], in experiment [4], in experiment [5] and in experiment [6] was “inactive” throughout. The Potency result in experiment [7] and in experiment [8] was “inactive” throughout.
